# According to PMC7862700, “An all-to-all approach to the identification of sequence-specific readers for epigenetic DNA modifications on cytosine”:
# Experiments:
# Assay in all cases: DAPPL (digital affinity profiling via proximity ligation, sequencing); 10 mM Tris-HCl pH 7.5, 50 mM NaCl, 1 mM DTT, 4% glycerol, room temperature, 30 min; GST-TFs on glutathione beads, 16-mer random dsDNA library, 0.1% formaldehyde crosslink after washing; high values mean tight binding
# FLI1 = biological target: T1, FLI1 (Homo sapiens, UniProt Q01543 1-452); settings: protein: recombinant; tags: N-terminal GST; dsDNA, one strand shown
# T1 sequence: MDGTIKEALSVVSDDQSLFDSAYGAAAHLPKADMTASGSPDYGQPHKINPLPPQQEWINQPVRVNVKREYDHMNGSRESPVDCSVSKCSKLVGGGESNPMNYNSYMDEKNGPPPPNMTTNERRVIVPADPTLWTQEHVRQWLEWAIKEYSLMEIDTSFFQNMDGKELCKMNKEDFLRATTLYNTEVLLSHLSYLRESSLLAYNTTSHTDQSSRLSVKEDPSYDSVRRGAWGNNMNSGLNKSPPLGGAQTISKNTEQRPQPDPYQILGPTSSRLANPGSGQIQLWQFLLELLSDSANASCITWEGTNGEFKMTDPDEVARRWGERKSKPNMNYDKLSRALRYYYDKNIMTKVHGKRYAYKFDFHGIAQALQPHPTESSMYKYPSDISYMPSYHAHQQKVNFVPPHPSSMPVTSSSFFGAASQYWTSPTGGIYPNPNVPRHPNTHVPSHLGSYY
# Procedure, shortened: (§1)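 Pools of DNA-barcoded human transcription factors, expressed in yeast as GST fusions on glutathione beads and combined with a tag-only sample, were incubated with 200 nmole of a 16-mer random double-stranded DNA library. Incubation took 30 min at room temperature in Tris/NaCl/DTT/glycerol buffer and was followed by washing, 0.1% formaldehyde crosslinking, proximity ligation (BsaI/T4 ligase, 1 h, 37 °C), PCR amplification and sequencing on an Illumina NextSeq500. Binding signal is the ratio of a hexamer's read frequency for a factor to its frequency for the tag-only sample.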
# ELK1 = biological target: T2, ELK1 (Homo sapiens, UniProt P19419 1-428); settings: protein: recombinant; tags: N-terminal GST; dsDNA, one strand shown
# T2 sequence: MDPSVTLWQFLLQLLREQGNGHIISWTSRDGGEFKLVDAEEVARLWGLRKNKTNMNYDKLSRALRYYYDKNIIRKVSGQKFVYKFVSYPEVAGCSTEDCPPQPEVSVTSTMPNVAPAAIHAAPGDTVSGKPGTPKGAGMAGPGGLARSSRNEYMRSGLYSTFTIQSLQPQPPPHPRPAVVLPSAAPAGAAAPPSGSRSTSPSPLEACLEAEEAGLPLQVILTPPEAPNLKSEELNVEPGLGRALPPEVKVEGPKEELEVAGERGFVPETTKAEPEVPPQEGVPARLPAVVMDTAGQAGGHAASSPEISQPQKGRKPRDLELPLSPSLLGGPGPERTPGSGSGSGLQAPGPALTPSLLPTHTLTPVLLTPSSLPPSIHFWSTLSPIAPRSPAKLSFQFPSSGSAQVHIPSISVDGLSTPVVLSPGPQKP
# Procedure, shortened: as §1
# GABPA = biological target: T3, GABPA (Homo sapiens, UniProt Q06546 1-454); settings: protein: recombinant; tags: N-terminal GST; dsDNA, one strand shown
# T3 sequence: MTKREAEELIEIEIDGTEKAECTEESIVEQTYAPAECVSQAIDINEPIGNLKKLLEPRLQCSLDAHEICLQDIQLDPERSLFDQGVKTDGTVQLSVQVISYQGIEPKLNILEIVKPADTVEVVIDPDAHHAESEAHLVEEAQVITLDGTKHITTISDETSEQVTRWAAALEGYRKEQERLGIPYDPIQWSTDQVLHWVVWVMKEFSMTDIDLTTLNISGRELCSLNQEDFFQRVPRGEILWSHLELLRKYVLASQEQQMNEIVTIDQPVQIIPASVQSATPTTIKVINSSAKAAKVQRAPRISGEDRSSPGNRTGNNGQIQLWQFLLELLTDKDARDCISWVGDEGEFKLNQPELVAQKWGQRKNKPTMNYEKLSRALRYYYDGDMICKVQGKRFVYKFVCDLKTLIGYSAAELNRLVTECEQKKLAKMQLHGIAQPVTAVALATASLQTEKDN
# Procedure, shortened: as §1
# ERG = biological target: T4, ERG (Homo sapiens, UniProt P11308 1-479); settings: protein: recombinant; tags: N-terminal GST; dsDNA, one strand shown
# T4 sequence: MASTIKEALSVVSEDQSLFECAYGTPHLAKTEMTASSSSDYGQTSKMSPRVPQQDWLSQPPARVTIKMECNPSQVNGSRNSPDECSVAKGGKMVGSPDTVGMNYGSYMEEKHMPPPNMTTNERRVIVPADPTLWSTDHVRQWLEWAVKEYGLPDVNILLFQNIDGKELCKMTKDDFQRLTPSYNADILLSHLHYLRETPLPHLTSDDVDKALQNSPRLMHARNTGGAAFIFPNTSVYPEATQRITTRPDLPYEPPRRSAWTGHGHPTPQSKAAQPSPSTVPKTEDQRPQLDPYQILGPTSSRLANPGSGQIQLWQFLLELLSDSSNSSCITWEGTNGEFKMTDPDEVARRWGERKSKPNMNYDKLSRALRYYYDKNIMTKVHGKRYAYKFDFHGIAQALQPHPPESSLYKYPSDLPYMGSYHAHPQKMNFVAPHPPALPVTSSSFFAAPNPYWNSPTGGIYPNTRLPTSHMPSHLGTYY
# Procedure, shortened: as §1
# ELF1 = ELF1 (Homo sapiens, UniProt P32519 1-619); settings: protein: recombinant; tags: N-terminal GST; dsDNA, one strand shown
# ELF1, sequence (P32519 whole entry): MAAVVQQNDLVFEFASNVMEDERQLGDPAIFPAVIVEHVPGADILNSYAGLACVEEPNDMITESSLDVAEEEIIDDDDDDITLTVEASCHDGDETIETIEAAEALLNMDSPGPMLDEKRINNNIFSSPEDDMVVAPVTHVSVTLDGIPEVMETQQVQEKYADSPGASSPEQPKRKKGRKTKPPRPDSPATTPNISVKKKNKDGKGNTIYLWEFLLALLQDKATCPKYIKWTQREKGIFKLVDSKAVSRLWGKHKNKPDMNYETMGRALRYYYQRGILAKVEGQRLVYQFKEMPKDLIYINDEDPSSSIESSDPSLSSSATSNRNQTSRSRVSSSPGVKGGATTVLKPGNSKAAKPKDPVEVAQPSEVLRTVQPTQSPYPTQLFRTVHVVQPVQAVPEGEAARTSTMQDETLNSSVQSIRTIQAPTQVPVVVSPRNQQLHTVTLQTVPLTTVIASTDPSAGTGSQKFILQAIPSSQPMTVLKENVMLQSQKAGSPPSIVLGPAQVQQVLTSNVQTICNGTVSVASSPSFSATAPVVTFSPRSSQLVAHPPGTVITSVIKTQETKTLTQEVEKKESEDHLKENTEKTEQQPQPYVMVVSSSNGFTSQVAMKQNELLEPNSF
# Procedure, shortened: as §1
# EHF = biological target: T5, EHF (Homo sapiens, UniProt Q9NZC4 1-300); settings: protein: recombinant; tags: N-terminal GST; dsDNA, one strand shown
# T5 sequence: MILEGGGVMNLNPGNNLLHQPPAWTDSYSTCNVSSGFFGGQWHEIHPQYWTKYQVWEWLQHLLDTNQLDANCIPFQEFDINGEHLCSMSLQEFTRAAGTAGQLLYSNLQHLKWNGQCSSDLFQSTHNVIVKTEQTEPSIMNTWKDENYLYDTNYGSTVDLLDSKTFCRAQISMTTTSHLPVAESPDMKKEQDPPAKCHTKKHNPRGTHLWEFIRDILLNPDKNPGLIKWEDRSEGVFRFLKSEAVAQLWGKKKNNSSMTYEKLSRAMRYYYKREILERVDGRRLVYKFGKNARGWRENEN
# Procedure, shortened: as §1
# SPI1 = SPI1 (Homo sapiens, UniProt P17947 1-270); settings: protein: recombinant; tags: N-terminal GST; dsDNA, one strand shown
# Procedure, shortened: as §1
# SPIB = SPIB (Homo sapiens, UniProt Q01892 1-262); settings: protein: recombinant; tags: N-terminal GST; dsDNA, one strand shown
# SPIB, sequence (Q01892 whole entry): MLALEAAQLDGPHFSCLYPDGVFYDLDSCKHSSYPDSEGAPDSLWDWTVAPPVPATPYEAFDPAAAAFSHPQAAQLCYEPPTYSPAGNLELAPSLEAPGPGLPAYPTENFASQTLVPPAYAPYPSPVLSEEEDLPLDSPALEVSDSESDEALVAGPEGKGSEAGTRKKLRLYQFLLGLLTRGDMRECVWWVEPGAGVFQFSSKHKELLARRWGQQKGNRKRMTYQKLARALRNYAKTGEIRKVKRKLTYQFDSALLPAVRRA
# Procedure, shortened: as §1
# ELK3 = biological target: T6, ELK3 (Homo sapiens, UniProt P41970 1-407); settings: protein: recombinant; tags: N-terminal GST; dsDNA, one strand shown
# T6 sequence: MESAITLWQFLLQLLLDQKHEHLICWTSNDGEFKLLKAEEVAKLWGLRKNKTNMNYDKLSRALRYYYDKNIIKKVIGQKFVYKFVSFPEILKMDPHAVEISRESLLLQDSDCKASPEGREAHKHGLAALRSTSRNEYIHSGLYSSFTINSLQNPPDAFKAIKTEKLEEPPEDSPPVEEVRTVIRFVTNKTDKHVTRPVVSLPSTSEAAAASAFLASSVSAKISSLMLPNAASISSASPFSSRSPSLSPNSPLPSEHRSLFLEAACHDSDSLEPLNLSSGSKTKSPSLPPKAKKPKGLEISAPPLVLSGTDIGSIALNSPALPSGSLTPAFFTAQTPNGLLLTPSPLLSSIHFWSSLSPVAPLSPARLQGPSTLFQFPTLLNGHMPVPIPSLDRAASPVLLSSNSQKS
# Procedure, shortened: as §1
# FEV = biological target: T7, FEV (Homo sapiens, UniProt Q99581 1-238); settings: protein: recombinant; tags: N-terminal GST; dsDNA, one strand shown
# T7 sequence: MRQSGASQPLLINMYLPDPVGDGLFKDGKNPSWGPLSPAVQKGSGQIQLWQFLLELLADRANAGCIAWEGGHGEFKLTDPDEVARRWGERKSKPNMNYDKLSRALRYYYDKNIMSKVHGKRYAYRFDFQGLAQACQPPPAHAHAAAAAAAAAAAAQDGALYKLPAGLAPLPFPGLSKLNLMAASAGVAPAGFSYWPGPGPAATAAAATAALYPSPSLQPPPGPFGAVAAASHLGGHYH
# Procedure, shortened: as §1
# ETV5 = ETV5 (Homo sapiens, UniProt P41161 1-510); settings: protein: recombinant; tags: N-terminal GST; dsDNA, one strand shown
# ETV5, sequence (P41161 whole entry): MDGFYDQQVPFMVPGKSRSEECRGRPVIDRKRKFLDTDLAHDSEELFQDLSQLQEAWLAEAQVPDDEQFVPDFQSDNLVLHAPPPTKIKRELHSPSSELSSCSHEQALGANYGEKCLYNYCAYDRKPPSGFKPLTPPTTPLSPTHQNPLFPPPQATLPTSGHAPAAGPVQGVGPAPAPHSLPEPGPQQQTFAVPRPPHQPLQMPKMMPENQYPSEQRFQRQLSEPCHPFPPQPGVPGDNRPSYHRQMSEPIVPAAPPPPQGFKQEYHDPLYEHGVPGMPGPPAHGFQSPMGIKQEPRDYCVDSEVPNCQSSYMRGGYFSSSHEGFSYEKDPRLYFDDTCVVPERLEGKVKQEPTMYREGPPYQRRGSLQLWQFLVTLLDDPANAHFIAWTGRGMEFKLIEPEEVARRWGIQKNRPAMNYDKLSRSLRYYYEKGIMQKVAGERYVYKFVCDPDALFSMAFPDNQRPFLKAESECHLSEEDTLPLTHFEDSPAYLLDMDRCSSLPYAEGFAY
# Procedure, shortened: as §1
# HSF1 = HSF1 (Homo sapiens, UniProt Q00613 1-529); settings: protein: recombinant; tags: N-terminal GST; chain copies: 3; dsDNA, one strand shown
# HSF1, sequence (Q00613 whole entry): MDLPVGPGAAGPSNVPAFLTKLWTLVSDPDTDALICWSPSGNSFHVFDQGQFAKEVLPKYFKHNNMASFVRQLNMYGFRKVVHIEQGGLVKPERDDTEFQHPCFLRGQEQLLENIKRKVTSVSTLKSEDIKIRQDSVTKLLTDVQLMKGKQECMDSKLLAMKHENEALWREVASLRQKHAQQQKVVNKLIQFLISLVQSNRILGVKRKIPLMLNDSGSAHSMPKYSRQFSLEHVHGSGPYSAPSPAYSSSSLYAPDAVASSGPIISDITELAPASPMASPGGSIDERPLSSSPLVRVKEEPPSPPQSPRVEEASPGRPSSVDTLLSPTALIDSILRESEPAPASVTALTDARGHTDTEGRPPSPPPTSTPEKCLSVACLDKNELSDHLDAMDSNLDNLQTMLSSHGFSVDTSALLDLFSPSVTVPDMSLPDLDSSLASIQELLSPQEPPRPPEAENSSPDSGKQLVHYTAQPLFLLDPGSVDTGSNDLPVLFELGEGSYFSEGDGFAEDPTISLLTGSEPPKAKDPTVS
# Procedure, shortened: as §1
# SPIC = biological target: T8, SPIC (Homo sapiens, UniProt Q8N5J4 1-248); settings: protein: recombinant; tags: N-terminal GST; dsDNA, one strand shown
# T8 sequence: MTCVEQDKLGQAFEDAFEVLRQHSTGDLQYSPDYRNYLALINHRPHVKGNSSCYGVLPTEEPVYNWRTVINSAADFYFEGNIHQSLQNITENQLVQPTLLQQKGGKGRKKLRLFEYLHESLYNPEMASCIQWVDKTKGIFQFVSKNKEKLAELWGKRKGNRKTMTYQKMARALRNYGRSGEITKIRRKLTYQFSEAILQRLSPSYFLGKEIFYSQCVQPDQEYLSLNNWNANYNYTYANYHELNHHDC
# Procedure, shortened: as §1
# ELF4 = ELF4 (Homo sapiens, UniProt Q99607 1-663); settings: protein: recombinant; tags: N-terminal GST; dsDNA, one strand shown
# ELF4, sequence (Q99607 whole entry): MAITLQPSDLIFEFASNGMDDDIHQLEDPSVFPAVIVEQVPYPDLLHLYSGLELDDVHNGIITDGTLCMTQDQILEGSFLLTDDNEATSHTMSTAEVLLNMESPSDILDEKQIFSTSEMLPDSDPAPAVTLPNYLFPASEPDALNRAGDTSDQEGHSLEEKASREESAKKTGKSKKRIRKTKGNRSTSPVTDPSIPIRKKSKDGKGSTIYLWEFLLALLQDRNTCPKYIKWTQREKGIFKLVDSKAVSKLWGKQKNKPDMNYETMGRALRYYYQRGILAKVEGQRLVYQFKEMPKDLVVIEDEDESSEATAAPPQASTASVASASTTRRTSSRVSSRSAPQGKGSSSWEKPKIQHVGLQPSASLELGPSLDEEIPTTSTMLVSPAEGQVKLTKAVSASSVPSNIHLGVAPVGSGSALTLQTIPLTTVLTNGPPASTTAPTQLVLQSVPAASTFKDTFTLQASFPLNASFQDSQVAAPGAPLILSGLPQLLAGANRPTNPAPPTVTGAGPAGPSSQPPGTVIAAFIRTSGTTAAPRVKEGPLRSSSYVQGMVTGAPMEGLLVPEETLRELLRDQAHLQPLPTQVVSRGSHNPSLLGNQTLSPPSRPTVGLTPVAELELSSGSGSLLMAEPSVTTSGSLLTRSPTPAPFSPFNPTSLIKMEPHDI
# Procedure, shortened: as §1
# ELK4 = biological target: T9, ELK4 (Homo sapiens, UniProt P28324-2 1-405); settings: protein: recombinant; tags: N-terminal GST; dsDNA, one strand shown
# T9 sequence: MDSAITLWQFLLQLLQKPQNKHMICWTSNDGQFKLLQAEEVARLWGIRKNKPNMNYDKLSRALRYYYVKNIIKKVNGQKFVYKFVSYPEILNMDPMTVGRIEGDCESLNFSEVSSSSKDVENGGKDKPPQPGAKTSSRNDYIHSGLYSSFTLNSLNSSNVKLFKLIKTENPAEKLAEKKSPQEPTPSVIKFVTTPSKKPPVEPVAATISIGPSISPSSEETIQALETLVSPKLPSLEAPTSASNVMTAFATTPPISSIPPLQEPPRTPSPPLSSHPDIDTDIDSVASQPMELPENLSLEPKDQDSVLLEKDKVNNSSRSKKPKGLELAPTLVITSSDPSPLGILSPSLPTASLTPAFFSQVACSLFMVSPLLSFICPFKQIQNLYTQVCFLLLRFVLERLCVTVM
# Procedure, shortened: as §1
# ETV2 = biological target: T10, ETV2 (Homo sapiens, UniProt O00321 1-342); settings: protein: recombinant; tags: N-terminal GST; dsDNA, one strand shown
# T10 sequence: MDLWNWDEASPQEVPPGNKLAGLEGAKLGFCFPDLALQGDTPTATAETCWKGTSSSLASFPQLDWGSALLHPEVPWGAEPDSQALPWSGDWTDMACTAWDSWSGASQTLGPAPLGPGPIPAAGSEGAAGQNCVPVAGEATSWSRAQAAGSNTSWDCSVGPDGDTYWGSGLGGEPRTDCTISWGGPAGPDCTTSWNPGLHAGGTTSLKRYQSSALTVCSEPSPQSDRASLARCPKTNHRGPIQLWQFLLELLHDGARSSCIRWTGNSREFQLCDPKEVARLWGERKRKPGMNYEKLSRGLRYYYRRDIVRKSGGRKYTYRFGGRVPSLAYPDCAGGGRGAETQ
# Procedure, shortened: as §1
# ELF3 = biological target: T11, ELF3 (Homo sapiens, UniProt P78545 1-371); settings: protein: recombinant; tags: N-terminal GST; dsDNA, one strand shown
# T11 sequence: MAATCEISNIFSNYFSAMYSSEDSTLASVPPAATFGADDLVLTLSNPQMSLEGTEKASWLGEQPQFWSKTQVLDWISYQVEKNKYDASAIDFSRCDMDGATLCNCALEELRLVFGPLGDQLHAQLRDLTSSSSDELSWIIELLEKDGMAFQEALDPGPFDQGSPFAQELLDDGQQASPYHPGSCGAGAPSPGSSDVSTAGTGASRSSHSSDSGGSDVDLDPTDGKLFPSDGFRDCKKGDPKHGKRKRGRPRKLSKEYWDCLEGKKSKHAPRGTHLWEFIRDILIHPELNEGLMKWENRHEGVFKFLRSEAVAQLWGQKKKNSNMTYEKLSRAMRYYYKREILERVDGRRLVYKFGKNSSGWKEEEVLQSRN
# Procedure, shortened: as §1
# CRX = CRX (Homo sapiens, UniProt O43186 1-299); settings: protein: recombinant; tags: N-terminal GST; dsDNA, one strand shown
# CRX, sequence (O43186 whole entry): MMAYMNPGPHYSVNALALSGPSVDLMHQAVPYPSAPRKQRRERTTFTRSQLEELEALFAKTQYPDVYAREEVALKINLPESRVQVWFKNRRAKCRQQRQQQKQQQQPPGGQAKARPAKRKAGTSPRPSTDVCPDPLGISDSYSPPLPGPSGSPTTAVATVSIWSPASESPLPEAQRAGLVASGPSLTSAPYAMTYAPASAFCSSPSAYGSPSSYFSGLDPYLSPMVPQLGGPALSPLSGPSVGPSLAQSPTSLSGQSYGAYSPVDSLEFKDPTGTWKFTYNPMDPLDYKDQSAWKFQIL
# Procedure, shortened: as §1
# ETV1 = ETV1 (Homo sapiens, UniProt P50549 1-477); settings: protein: recombinant; tags: N-terminal GST; dsDNA, one strand shown
# ETV1, sequence (P50549 whole entry): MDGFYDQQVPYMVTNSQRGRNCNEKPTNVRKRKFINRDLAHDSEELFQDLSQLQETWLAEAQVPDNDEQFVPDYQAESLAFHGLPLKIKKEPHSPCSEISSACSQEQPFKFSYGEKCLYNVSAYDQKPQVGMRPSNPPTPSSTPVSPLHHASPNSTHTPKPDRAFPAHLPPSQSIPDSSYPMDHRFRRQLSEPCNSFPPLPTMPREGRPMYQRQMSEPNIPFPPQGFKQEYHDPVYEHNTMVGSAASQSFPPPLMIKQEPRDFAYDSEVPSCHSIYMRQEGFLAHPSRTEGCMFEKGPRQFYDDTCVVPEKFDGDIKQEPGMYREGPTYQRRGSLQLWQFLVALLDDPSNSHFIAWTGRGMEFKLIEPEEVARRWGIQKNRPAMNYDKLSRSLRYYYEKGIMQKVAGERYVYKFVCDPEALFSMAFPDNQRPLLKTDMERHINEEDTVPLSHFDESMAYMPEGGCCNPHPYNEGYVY
# Procedure, shortened: as §1
sequence,measurement,setting,value
AAATGG,binding signal,FLI1,"1.52 fold enrichment (6-mer frequency, TF over GST control)"
same,binding signal,ELK1,"1.42 fold enrichment (6-mer frequency, TF over GST control)"
same,binding signal,GABPA,"1.49 fold enrichment (6-mer frequency, TF over GST control)"
same,binding signal,ERG,"1.56 fold enrichment (6-mer frequency, TF over GST control)"
same,binding signal,ELF1,"1.49 fold enrichment (6-mer frequency, TF over GST control)"
same,binding signal,EHF,"1.55 fold enrichment (6-mer frequency, TF over GST control)"
same,binding signal,SPI1,"1.59 fold enrichment (6-mer frequency, TF over GST control)"
same,binding signal,SPIB,"1.43 fold enrichment (6-mer frequency, TF over GST control)"
same,binding signal,ELK3,"1.47 fold enrichment (6-mer frequency, TF over GST control)"
same,binding signal,FEV,"1.42 fold enrichment (6-mer frequency, TF over GST control)"
same,binding signal,ETV5,"1.56 fold enrichment (6-mer frequency, TF over GST control)"
same,binding signal,HSF1,"1.27 fold enrichment (6-mer frequency, TF over GST control)"
same,binding signal,SPIC,"1.51 fold enrichment (6-mer frequency, TF over GST control)"
same,binding signal,ELF4,"1.49 fold enrichment (6-mer frequency, TF over GST control)"
same,binding signal,ELK4,"1.5 fold enrichment (6-mer frequency, TF over GST control)"
same,binding signal,ETV2,"1.47 fold enrichment (6-mer frequency, TF over GST control)"
same,binding signal,ELF3,"1.48 fold enrichment (6-mer frequency, TF over GST control)"
same,binding signal,CRX,"1.22 fold enrichment (6-mer frequency, TF over GST control)"
same,binding signal,ETV1,"1.5 fold enrichment (6-mer frequency, TF over GST control)"
